Results taken from the supplement of paper PMC9694430.

Experiments:
Assay in all cases: thermal shift delta Tm vs DMSO control; higher = stronger stabilization (binding)
Conditions in all cases: 12.5 µM; protein concentration 2 µM
[1] = system: LOC_OS01G01410-cb001
Procedure, shortened: (§1)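 Thermal shift values come from differential scanning fluorimetry on purified rice kinase domains made in E. coli, with melting temperatures obtained from Boltzmann fits. Samples of 19.5 μl held 2 μM kinase, 100 mM potassium phosphate pH 7.5, 150 mM NaCl, 10% glycerol, 5 × SYPRO Orange and compound in DMSO, and were heated from 25°C to 95°C at 0.05°C/s. Each shift is a triplicate mean relative to the DMSO-only protein sample.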

[2] = system: LOC_OS01G02750-cb003
Procedure, shortened: as §1

[3] = system: LOC_OS01G10900-cb004
Procedure, shortened: as §1

[4] = system: LOC_OS01G13800-cb001
Procedure, shortened: as §1

[5] = system: LOC_OS01G14860-cb001
Procedure, shortened: as §1

[6] = system: LOC_OS01G21960-cb002
Procedure, shortened: as §1

[7] = system: LOC_OS01G39600-cb002
Procedure, shortened: as §1

[8] = system: LOC_OS01G48390-cb002
Procedure, shortened: as §1

[9] = system: LOC_OS01G51400-cb002
Procedure, shortened: as §1

[10] = system: T1, LOC_OS01G52050-cb004
T1 sequence (whole entry): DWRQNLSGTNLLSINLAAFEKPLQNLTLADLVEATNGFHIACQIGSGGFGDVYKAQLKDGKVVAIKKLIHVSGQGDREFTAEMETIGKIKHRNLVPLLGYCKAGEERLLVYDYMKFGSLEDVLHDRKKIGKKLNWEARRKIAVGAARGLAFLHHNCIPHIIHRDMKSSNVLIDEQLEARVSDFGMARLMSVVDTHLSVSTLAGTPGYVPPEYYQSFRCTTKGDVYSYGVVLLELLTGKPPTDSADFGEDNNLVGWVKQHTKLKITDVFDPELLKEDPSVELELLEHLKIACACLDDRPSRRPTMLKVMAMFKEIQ
Procedure, shortened: as §1
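Note: purified Escherichia coli-expressed rice kinase domain construct.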

Compound | thermal shift delta Tm [1] [°C] | thermal shift delta Tm [2] [°C] | thermal shift delta Tm [3] [°C] | thermal shift delta Tm [4] [°C] | thermal shift delta Tm [5] [°C] | thermal shift delta Tm [6] [°C] | thermal shift delta Tm [7] [°C] | thermal shift delta Tm [8] [°C] | thermal shift delta Tm [9] [°C] | thermal shift delta Tm [10] [°C]
C[C@]1(O)C[C@@H](c2nc(-c3ccc4ccc(-c5ccccc5)nc4c3)c3c(N)nccn32)C1 [Linsitinib (OSI-906)] | 1.14 | -0.88 | 0.14 | 0.82 | 0.26 | 0.9 | 1.68 | 0.41 | 0.44 | -0.16
O=C(NCCCNc1nc(Nc2cccc(NC(=O)N3CCCC3)c2)ncc1I)c1cccs1 | 4.61 | 2.64 | 1.85 | -0.09 | 5.77 | 3.44 | 8.52 | 2.91 | 1.38 | 10.7
Cn1cnc2c(F)c(Nc3ccc(Br)cc3F)c(C(=O)NOCCO)cc21 | 0.1 | 0.45 | 0.02 | -0.05 | 0.19 | 0.38 | 0.61 | 0.43 | 0.53 | 0.01
CN(C)S(=O)(=O)c1ccc2c(c1)/C(=C/c1cc3c([nH]1)CCCC3)C(=O)N2 | 0 | 6.57 | 2.65 | 1.7 | 1.95 | 3.86 | 3.22 | 2.42 | 3.07 | 13
O=C1Nc2ccc(CN3C(=O)CSC3=O)cc2/C1=C/c1cc(CN2CCOCC2)c[nH]1 | 1.25 | 3.61 | 0.75 | 0.08 | 0.42 | 0.16 | 0.49 | 1.28 | 0.13 | 2.79
CNC(=O)c1cc(Oc2ccc(NC(=O)Nc3ccc(Cl)c(C(F)(F)F)c3)cc2)ccn1 [Sorafenib] | 1.65 | 3.61 | 1.53 | 1.59 | 4.41 | 2.7 | 1.52 | 2.74 | 0.71 | 5.22
COC(=O)N[C@@H](C)CNc1nccc(-c2cn(C(C)C)nc2-c2cc(Cl)cc(NS(C)(=O)=O)c2F)n1 [Encorafenib (LGX818)] | 0.41 | 0.83 | 0.1 | -0.12 | 5.56 | 0.28 | 0.05 | 0.2 | 0.1 | 0.5
O=C(NCCO)c1cccc(-c2cc(Nc3ccc(OC(F)(F)F)cc3)ncn2)c1 | 0.32 | 0.32 | 0.34 | 0.62 | 1.32 | 0.44 | 0.3 | 2.99 | 0.2 | 1.46
CN1CCN(C2CCN(C(=O)Nc3cc(Oc4ccc(NC(=O)C5(C(=O)Nc6ccc(F)cc6)CC5)c(F)c4)ccn3)CC2)CC1 [Golvatinib (E7050)] | -0.03 | 1.21 | 0.95 | 0.07 | 0.62 | 0.11 | 0.93 | 2.98 | 0.51 | 0.09
CN1CCC(COc2cnc(-c3cccc(Cn4nc(-c5cccc(C#N)c5)ccc4=O)c3)nc2)CC1 | 0.33 | 0.27 | 0.17 | -0.5 | 0.03 | 0.05 | 0.63 | 0.2 | 0.24 | 0.04
Cc1cc(Nc2nc(N[C@@H](C)c3ncc(F)cn3)ncc2Cl)[nH]n1 | 4.53 | 2.77 | 0.35 | -0.03 | 2.85 | 2.53 | 4.56 | 6.25 | 0.55 | 0.71
N#Cc1cnc(Nc2cc(NC[C@H]3CNCCO3)c(C(F)(F)F)cn2)cn1 | 0.36 | 2.89 | 0.47 | -0.18 | 2.93 | 0.6 | 0.93 | 2.58 | 0.75 | 5.23
Nc1nccc(Oc2ccc3c(C(=O)Nc4cccc(C(F)(F)F)c4)cccc3c2)n1 | 0.89 | 1.42 | 0.88 | 1.39 | 3.82 | 1.43 | 0.93 | 1.13 | 0.12 | 1.04
CCn1nc(C2CCN(C(=O)CCO)CC2)nc1-c1cnc(N)c(-c2nnc(C(C)(C)C)o2)n1 | 0.39 | 0.51 | 0.81 | 0.46 | 2.91 | 1.09 | 2.31 | 0.07 | -0.09 | 1.14
Cc1cc(Nc2cc(Cl)nc(Oc3ccc([N+](=O)[O-])cc3)n2)n[nH]1 [Autophinib] | 2.53 | 3.49 | 2.92 | -0.1 | 7.77 | 1.42 | 1.82 | 4.13 | 0.51 | 5.57
CO[C@H]1C[C@@H]2CC[C@@H](C)[C@@](O)(O2)C(=O)C(=O)N2CCCC[C@H]2C(=O)O[C@H]([C@H](C)C[C@@H]2CC[C@@H](OP(C)(C)=O)[C@H](OC)C2)CC(=O)[C@H](C)/C=C(\C)[C@@H](O)[C@@H](OC)C(=O)[C@H](C)C[C@H](C)/C=C/C=C/C=C/1C [Ridaforolimus (Deforolimus, MK-8669)] | 0.73 | -1.9 | 0.47 | 0.18 | 0.16 | 0.07 | -0.26 | 0.54 | -0.09 | 0.11
CC(C)c1cnn2c(NCc3ccccc3)cc(NCCCCCCN)nc12 | 0.34 | 0.13 | 0.11 | -0.23 | 0.11 | 0.56 | -0.29 | 0.09 | -0.21 | 0.18
COc1cc(Nc2ncc(F)c(Nc3ccc4c(n3)NC(=O)C(C)(C)O4)n2)cc(OC)c1OC [R406 (free base)] | 0.61 | 1.68 | 0.13 | 0.48 | 5.16 | 4.15 | 5.87 | 0.31 | 0.55 | 8.56

Compound | thermal shift delta Tm [1] [°C] | thermal shift delta Tm [2] [°C] | thermal shift delta Tm [3] [°C] | thermal shift delta Tm [4] [°C] | thermal shift delta Tm [5] [°C] | thermal shift delta Tm [6] [°C] | thermal shift delta Tm [7] [°C] | thermal shift delta Tm [8] [°C] | thermal shift delta Tm [9] [°C] | thermal shift delta Tm [10] [°C]
O=C(O)CCC(=O)Nc1ccc(Br)cn1 [Bikinin] | 0.12 | 0.77 | -0.24 | 0.21 | 1.54 | 0.85 | -0.26 | 0.5 | 0.37 | 0.34
COc1ccc(COc2cc3oc(=O)c4cc(C(C)O)ccc4c3cc2OC)cc1 (stereo not given) [Palomid 529 (P529)] | 0.67 | 0.16 | 1.07 | 0.03 | 0.14 | 0.64 | -0.21 | 0.4 | 0 | 0.04
Cc1cc(N2CCOCC2)cc2[nH]c(-c3c(NC[C@@H](O)c4cccc(Cl)c4)cc[nH]c3=O)nc12 | 4.78 | 2.98 | -0.47 | 0.09 | 1.24 | 1.2 | 2.56 | 1.43 | 0.28 | 3.88
Cc1ccc(Nc2nccc(N(C)c3ccc4c(C)n(C)nc4c3)n2)cc1S(N)(=O)=O | 2.81 | 0.47 | 1.7 | 0.62 | 1.21 | 1.29 | 1.56 | 4.66 | 0.3 | 0.89
CN1CCN(Cc2ccc(-c3cnc4[nH]cc(-c5ccc6[nH]ccc6c5)c4c3)cc2)CC1 | 3.79 | 5.34 | 4.45 | -0.19 | 4.87 | 4.44 | 9 | 3.1 | 0.11 | 9.93
COC(=O)Nc1ccc(-c2nc(N3CCOCC3)c3cnn(C4CCN(C(=O)OC)CC4)c3n2)cc1 | 0.48 | 0.7 | 1.9 | 0.44 | 0.21 | 0.37 | -0.17 | 0.23 | -0.05 | 0.25
CCCCCCCCCCCCCCCCCCOP(=O)([O-])OC1CC[N+](C)(C)CC1 [Perifosine (KRX-0401)] | -2.46 | -3.08 | -2.19 | -2.02 | -1.55 | -1.07 | -4.67 | -1.63 | -3.01 | -2.26
CONC(=O)c1ccccc1Nc1cc(Nc2cc(C)nn2C(C)C)ncc1Cl | 0.19 | 1.48 | 0.57 | -0.17 | 0.66 | 0.75 | 4.21 | 1.49 | 0.4 | 3.96
C=CC(=O)Nc1cc(Nc2nccc(-c3c[nH]c4ccccc34)n2)c(OC)cc1N(C)CCN(C)C | 0.92 | 0.98 | 0.33 | 0.08 | 0.37 | 0.6 | 0.12 | 0.83 | 0.34 | 0.96
COc1cc(Nc2ncc(F)c(Nc3ccc4c(n3)NC(=O)C(C)(C)O4)n2)cc(OC)c1OC | 0.76 | 0.35 | 0.54 | -0.84 | 5.04 | 3.95 | 4.95 | 0.28 | 0.41 | 7.74
COc1cc2ncnc(Nc3ccc(Cl)cc3F)c2cc1OC | 0.69 | 0.81 | 0.27 | 0.26 | 0.32 | 0.85 | 1.07 | 0.9 | 0.46 | 0.58
CCn1cc(-c2ccnc3[nH]c(-c4cccc(CN(C)C)c4)cc23)c(-c2ccc(NC(=O)N(C)C)cc2)n1 | 0.68 | 2.48 | 1.01 | 0.47 | 2.81 | 0.73 | 0.91 | 1.28 | 0.51 | 0.87
CC[C@@](C)(Nc1ccnc(-c2c[nH]c3ncccc23)n1)C(=O)NCC(F)(F)F [Decernotinib (VX-509)] | 0.58 | 1.32 | -0.38 | 0.4 | 0.78 | 3.1 | -0.05 | 1.08 | 0.22 | 0.18
Oc1cccc(-c2nc(N3CCOCC3)c3oc4ncccc4c3n2)c1 | 0.96 | 0.09 | 0.03 | 0.75 | 0.17 | 0.64 | 0.74 | 0.11 | 0.21 | 0.11
COc1cc(N2CCC(N)CC2)ccc1Nc1ncc(Cl)c(-c2c[nH]c3ccccc23)n1 | 0.82 | 0.87 | 2.95 | -0.64 | 1.41 | 3.79 | -2.78 | 0.17 | 1.21 | 5.27
CCN(CC)CCNC(=O)c1c(C)[nH]c(/C=C2\C(=O)Nc3ccc(F)cc32)c1C [Sunitinib] | 3.95 | 1.72 | 0.25 | -0.3 | 1.43 | 2.21 | 2.9 | 1.72 | 0.22 | 7.91
C[C@H](NC(=O)/C(C#N)=C/c1cccc(Br)n1)c1ccccc1 | -1.2 | -2.27 | -0.05 | -0.79 | -1.13 | -0.08 | -1.71 | 0.12 | -1 | -1.36
